Results: PubChem BioAssay (NCATS)
Results filed as inconclusive are left out. Activity calls are given as the source filed them. The call rests on the fitted dose curve; in most records, active means well fitted curve in the direction sought with a large enough effect; inconclusive means small, poorly fitted or top-dose-only effect, or another doubt; inactive means no such curve, though single readings can be large; an effect the other way counts as inactive or inconclusive.

How the values were obtained:
CRL-7250 = normal cell line; assay: Cytotoxic Profiling of Annotated Libraries Using Quantitative High-Throughput Screening (AID 1296008); conditions: Five cell lines viability, CellTiter-Glo ATP luminescence, 48-72 h; max response: stronger effect = lower value; further: nearly all actives have a fitted effect of over 60% in size; further: potency means the concentration at half of the fitted maximal effect; on max response: on the % scale 0 is the no-effect control and ±100 the full control effect
Procedure, shortened: (§1)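 Compounds were pin-transferred onto cells and incubated 48 or 72 hr at 37 degree Celsius, 95% humidity. CellTiter-Glo was added, plates sat 10 min at room temperature, then ATP-coupled luminescence was imaged as the viability read-out.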

HEK293 = assay: as above; conditions: Five cell lines viability, CellTiter-Glo ATP luminescence, 48-72 h; max response: stronger effect = lower value
Procedure, shortened: as §1

HaCat = assay: as above; conditions: Five cell lines viability, CellTiter-Glo ATP luminescence, 48-72 h; max response: stronger effect = lower value
Procedure, shortened: as §1

NIH3T3 = assay: as above; conditions: Five cell lines viability, CellTiter-Glo ATP luminescence, 48-72 h; max response: stronger effect = lower value
Procedure, shortened: as §1

MCC-13 = assay: qHTS assay to identify novel small-molecules to repurpose for Merkel cell carcinoma treatment (AID 1296009); conditions: MCC and control cell lines, CellTiter-Glo viability, 72 h; series mostly up to 46 µM; further: nearly all actives have a fitted effect of over 60% in size; further: potency means the concentration at half of the fitted maximal effect
Procedure, shortened: (§2)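 Viability readout: ATP luminescence (CellTiter-Glo) after 72 hr drug exposure at 37 degree celsius. Dose-response format was 8 points for NPC and 11 points for MIPE; data normalized to in-plate controls.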

MCC-26 = assay: as above; conditions: MCC and control cell lines, CellTiter-Glo viability, 72 h; series mostly up to 46 µM
Procedure, shortened: as §2

MKL-1 = assay: as above; conditions: MCC and control cell lines, CellTiter-Glo viability, 72 h; series mostly up to 46 µM
Procedure, shortened: as §2

MKL-2 = assay: as above; conditions: MCC and control cell lines, CellTiter-Glo viability, 72 h; series mostly up to 46 µM
Procedure, shortened: as §2

UISO = assay: as above; conditions: MCC and control cell lines, CellTiter-Glo viability, 72 h; series mostly up to 46 µM
Procedure, shortened: as §2

WaGa = assay: as above; conditions: MCC and control cell lines, CellTiter-Glo viability, 72 h; series mostly up to 46 µM
Procedure, shortened: as §2

C33A = assay: Primary qHTS to identify gynecologic anti-cancer compounds using libraries of approved drugs and bioactive compounds (AID 1345084); conditions: Gynecologic cancer cell panel viability, ATPlite luminescence, 48 h; series mostly up to 57.5 µM; further: nearly all actives have a fitted effect of over 55% in size; further: potency means the concentration at half of the fitted maximal effect
Procedure, shortened: (§3)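 Cell viability after 48 h drug treatment, ATPlite luminescence readout; five doses.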

CAOV3 = assay: as above; conditions: Gynecologic cancer cell panel viability, ATPlite luminescence, 48 h; series mostly up to 57.5 µM
Procedure, shortened: as §3

CASKI = assay: as above; conditions: Gynecologic cancer cell panel viability, ATPlite luminescence, 48 h; series mostly up to 57.5 µM
Procedure, shortened: as §3

Es-2 = assay: as above; conditions: Gynecologic cancer cell panel viability, ATPlite luminescence, 48 h; series mostly up to 57.5 µM
Procedure, shortened: as §3

HeLa = assay: as above; conditions: Gynecologic cancer cell panel viability, ATPlite luminescence, 48 h; series mostly up to 57.5 µM
Procedure, shortened: as §3

W2 = assay: qHTS profiling for inhibitors of Plasmodium falciparum proliferation (AID 504749); conditions: P. falciparum in erythrocytes, SYBR Green DNA, 72 h; series mostly up to 28.7 µM
Procedure, shortened: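 Quantitative HTS: compounds pinned into medium, infected erythrocytes added (0.3% parasitemia, 2.5% hematocrit), 72 h culture at 37 C under 5% CO2. Saponin/Triton lysis with SYBR Green I, overnight RT, then fluorescence read.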

HEK293T = assay: qHTS assay to identify novel small-molecules to repurpose for Merkel cell carcinoma treatment (AID 1296009); conditions: MCC and control cell lines, CellTiter-Glo viability, 72 h; at 44.8 µM (top of the series) unless noted; further: nearly all actives have a fitted effect of over 60% in size; further: potency means the concentration at half of the fitted maximal effect
Procedure, shortened: as §2

KB-3-1 = assay: Cytotoxic Profiling of Annotated Libraries Using Quantitative High-Throughput Screening (AID 1296008); conditions: Five cell lines viability, CellTiter-Glo ATP luminescence, 48-72 h; max response: stronger effect = lower value; further: nearly all actives have a fitted effect of over 60% in size; further: potency means the concentration at half of the fitted maximal effect; on max response: on the % scale 0 is the no-effect control and ±100 the full control effect
Procedure, shortened: as §1

NS(=O)(=O)c1cc2c(cc1Cl)NC(CC1CCCC1)NS2(=O)=O (centres undefined)
inactive: max response (CRL-7250) -2.46% | max response (HEK293) -7.58% | max response (HaCat) -5.14% | max response (NIH3T3) 2.98% | Potency (MCC-13) | Potency (MCC-26) | Potency (MKL-1) | Potency (MKL-2) | Potency (UISO) | Potency (WaGa) | Potency (C33A) | Potency (CAOV3) | Potency (CASKI) | Potency (Es-2) | Potency (HeLa)

O=C(O)P(=O)(O)O
inactive: Potency (W2) | outcome (CRL-7250) | max response (HEK293) 0.892% | max response (HaCat) -5.53% | max response (NIH3T3) 4.83% | Potency (MCC-13) | Potency (MCC-26) | Potency (MKL-1) | Potency (MKL-2) | Potency (UISO) | Potency (WaGa) | Potency (C33A) | Potency (CAOV3) | Potency (CASKI) | Potency (Es-2) | Potency (HeLa)

NS(=O)(=O)c1ccc(Cl)c(S(N)(=O)=O)c1
inactive: Potency (W2) | max response (CRL-7250) -4.09% | outcome (HEK293) | max response (HaCat) -3.23% | max response (NIH3T3) -4.55% | outcome (HEK293T) | Potency (MCC-13) | Potency (MCC-26) | Potency (MKL-1) | Potency (MKL-2) | Potency (UISO) | Potency (WaGa) | Potency (C33A) | Potency (CASKI) | Potency (Es-2) | Potency (HeLa)

O=S(c1cc(Cl)cc(Cl)c1O)c1cc(Cl)cc(Cl)c1O
inactive: outcome (CRL-7250) | max response (HEK293) -2.46% | max response (HaCat) -16.1% | max response (NIH3T3) 1.36% | Potency (MCC-13) | Potency (MCC-26) | Potency (MKL-1) | Potency (MKL-2) | Potency (UISO) | Potency (C33A) | Potency (CAOV3) | Potency (CASKI) | Potency (Es-2) | Potency (HeLa)

CC(=O)NCCCCCC(=O)O
inactive: Potency (W2) | max response (CRL-7250) -1.79% | max response (HEK293) 1.53% | max response (HaCat) -2.92% | max response (NIH3T3) -7.1% | Potency (MCC-13) | Potency (MCC-26) | Potency (MKL-1) | Potency (MKL-2) | Potency (UISO) | Potency (WaGa) | Potency (C33A) | Potency (CAOV3) | Potency (CASKI) | Potency (Es-2) | Potency (HeLa)

CC[C@H](c1ccc(O)cc1)[C@@H](CC)c1ccc(O)cc1
inactive: Potency (W2) | max response (CRL-7250) 3.93% | max response (HEK293) -17.5% | max response (HaCat) 0.0962% | max response (NIH3T3) 4.6% | Potency (MCC-13) | Potency (MCC-26) | Potency (MKL-1) | Potency (C33A) | Potency (CAOV3) | Potency (CASKI) | Potency (Es-2) | Potency (HeLa)

O=S(=O)(O)c1ccc(O)cc1
inactive: Potency (W2) | max response (CRL-7250) -8.14% | max response (HEK293) 2.28% | max response (HaCat) -3.34% | max response (KB-3-1) -1.6% | max response (NIH3T3) 1.54% | Potency (MCC-13) | Potency (MKL-1) | Potency (MKL-2) | Potency (UISO) | Potency (WaGa) | Potency (C33A) | Potency (CASKI) | Potency (Es-2) | Potency (HeLa)

C[C@H]1O[C@@H](O[C@H]2CC[C@@]3(C)[C@H](CC[C@@H]4[C@@H]3C[C@@H](O)[C@]3(C)[C@@H](C5=CC(=O)OC5)CC[C@]43O)C2)C[C@H](O)[C@@H]1O[C@H]1C[C@H](O)[C@H](O[C@H]2C[C@H](O)[C@H](O[C@@H]3O[C@H](CO)[C@@H](O)[C@H](O)[C@H]3O)[C@@H](C)O2)[C@@H](C)O1
active: Potency (CRL-7250) 211 nM | Potency (HEK293) 188 nM | Potency (HaCat) 596 nM | Potency (KB-3-1) 259 nM | Potency (MCC-13) 335 nM | Potency (MCC-26) 668 nM | Potency (MKL-1) 531 nM | Potency (MKL-2) 299 nM | Potency (UISO) 299 nM | Potency (C33A) 282 nM | Potency (CAOV3) 501 nM | Potency (CASKI) 1580 nM | Potency (Es-2) 447 nM | Potency (HeLa) 355 nM
